The list is not random: actives were taken first. Their share in the collection is about 6.8%.
SW480 rerep: A quantitative high throughput screen for small molecules that induce DNA re-replication in SW480 colon adenocarcinoma cells | SW480 DNA re-replication, Hoechst DNA content imaging, 48 h | Potency, µM (doses to about 46.1 µM), actives largely listed as activators | actives 1.8% (n = 340,000) | AID 624297, 2012; note: nearly all actives have a fitted effect of over 55% in size
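250 cells/well; 23 nL cpd via pin tool; 48 hr, 37 C, 5% CO2; Hoechst 40 min; imager read of total nuclear intensity, ex 405/em 500-530 nm.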
KB-V1 MDR tox: qHTS assay for MDR1-selective chemotherapeutics: Primary screen using the drug-selected MDR subline cells KB-V1 | KB-V1 MDR cells viability, CellTiter-Glo, 72 h | Potency, µM (doses to about 46.1 µM), most hits filed as cytotoxic | actives 3.4% (n = 400,000) | AID 1347076, 2019; note: nearly all actives have a fitted effect of over 60% in size
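Cytotoxicity toward P-gp-expressing KB-V1 cells was determined as loss of CellTiter-Glo luminescence after 72 h at 37 degrees C. Compounds were tested in quantitative HTS format across a concentration range, with curves fitted to normalized data.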
MCF10A rerep: A quantitative high throughput screen for small molecules that induce DNA re-replication in MCF 10a normal breast cells; MCF 10A DNA re-replication, Hoechst nuclear intensity, 48 h; Potency, µM (series often up to 46.1 µM), hits mostly activators; actives 2.9% (n = 350,000); AID 624296, 2012; note: nearly all actives have a fitted effect of over 50% in size
PTAP TSG101 blk: qHTS Assay for Iinhibitors of HIV-1 Budding by Blocking the Interaction of PTAP/TSG101 | Tumor susceptibility gene 101 protein (Homo sapiens), Q99816 | Fluorescence polarization, FITC-PTAP peptide / Tsg101 binding | Potency, µM (series often up to 115 µM), most hits filed as inhibitors | 340,000 tested, under 10 active; active = well fitted inhibition curve with a large enough effect in the main read-out, with a control signal flat, not every such curve was filed as active; inconclusive = small, poorly fitted or top-dose-only effect, or effect the other way, or a change in a side signal; inactive = no such curve, though single readings can be large or run the other way
Target sequence (Q99816 whole entry, looked up): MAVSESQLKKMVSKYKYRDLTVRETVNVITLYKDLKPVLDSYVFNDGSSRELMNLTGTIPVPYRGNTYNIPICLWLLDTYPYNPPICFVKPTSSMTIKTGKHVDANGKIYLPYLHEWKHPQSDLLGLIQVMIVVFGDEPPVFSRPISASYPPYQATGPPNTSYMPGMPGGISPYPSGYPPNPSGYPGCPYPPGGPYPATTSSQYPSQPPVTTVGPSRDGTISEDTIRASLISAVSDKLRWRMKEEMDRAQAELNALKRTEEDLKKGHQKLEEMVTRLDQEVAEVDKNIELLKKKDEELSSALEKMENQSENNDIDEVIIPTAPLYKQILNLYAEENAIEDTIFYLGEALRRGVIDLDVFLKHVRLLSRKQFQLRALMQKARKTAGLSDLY
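Steps: Tsg101 binding domain dispensed (10 uM final), compounds pinned in DMSO, FITC-labeled PTAP-motif peptide added (50 nM final); after 20 min binding at room temperature, polarization measured.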
KB-3-1 tox: qHTS assay for MDR1-selective chemotherapeutics: Primary screen using the parental adenocarcinoma cell KB-3-1 | AID 1347075, 2019 | actives 1.4% (n = 400,000) | Potency, µM (titrated, usually from 46.1 µM), usual class: cytotoxic | KB-3-1 viability, CellTiter-Glo ATP luminescence, 72 h; note: nearly all actives have a fitted effect of over 60% in size
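Screening of KB-3-1 cells (DMEM, 10% FBS, phenol-red free) ran from lowest to highest compound concentration; after 72 h at 37 °C viability was read luminescently and curves fitted.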
PINK1 modulator: A Quantitative High throughput Screen to Identify Chemical Modulators of PINK1 Expression | PINK1 immunofluorescence, high-content cytometry, 24 h | AID 624263, 2012 | Potency, µM (top dose mostly 76.6 µM), usual class: activators | actives 0.2% (n = 410,000); active = well fitted activation curve with a large enough effect; inconclusive = small, poorly fitted or top-dose-only effect; cell line not stated here; note: nearly all actives have a fitted effect of over 65% in size
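Stable cell line treated 24 h with compounds at 5 concentrations (CCCP controls), then fixed and immunostained for PINK1 plus nuclear and cell stains; PINK1 immunofluorescence quantified by laser-scanning microplate cytometry.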
A number is an active result; i = inactive; ? = inconclusive; nt = not tested or not shown; ! = a repeat was not active; [ ] = remark or other dose. Unless noted, calls come from the whole dose curve; as a rule, active = well fitted curve in the direction sought with a large enough effect; inconclusive = small, poorly fitted or top-dose-only effect, or another doubt; inactive = no such curve, though single readings can be large; an effect the other way counts as inactive or inconclusive.

SMILES	SW480 rerep	KB-V1 MDR tox	MCF10A rerep	PTAP TSG101 blk	KB-3-1 tox	PINK1 modulator
Cc1cccc(NC(=S)N=Nc2c(O)n(C)c3ccc(S(=O)(=O)N4CCOCC4)cc23)c1	?	0.73µM	i	i	?	i
Cc1ccc(-c2nc(NCCCN(C)C)c3ccccc3n2)cc1	nt	i	nt	nt	i	i
CC(C)c1nc2ccc(C(=O)NCCCN3CCN(c4ccccc4F)CC3)cc2o1	nt	i	nt	nt	i	i
CCn1c2ccccc2c2cc(C3N=C(N)Nc4nc5ccccc5n43)ccc21 (centres undefined)	i	i	21µM	i	i	nt
COc1cc(Nc2nc3ccccc3c3nnc(C)n23)cc(OC)c1	nt	i	nt	nt	i	i
COc1ccccc1C=NNC(=O)C(=O)NN=Cc1ccccc1OC	i	i	i	i	i	i
CCc1ccc(NC(=O)Cn2c(=O)n(CC3CCCO3)c(=O)c3cc(OC)c(OC)cc32)cc1 (centres undefined)	nt	i	nt	nt	i	i
Cc1cccc(NC(=O)C(Cc2ccccc2)n2cccc2)c1C (centres undefined)	nt	nt	nt	nt	nt	i
O=[N+]([O-])c1ccc(NN=Cc2cccc(O)c2)nc1	?	i	16µM	i	i	i
COc1ccc(N(CC(=O)Nc2cc(C)ccc2OC)S(=O)(=O)c2c(C)noc2C)cc1	?	9.2µM	?	i	?	i
COc1cccc(NC(=O)Cn2c(=O)n(CCCC(=O)NCc3ccc4c(c3)OCO4)c(=O)c3ccccc32)c1	nt	?	nt	nt	i	i
CC(C)c1c(C(=O)NCc2ccccn2)cnn1-c1nccc(-c2ccccc2F)n1	nt	nt	nt	nt	nt	i
COc1ccc(NC(=O)c2c(Cl)n(C)c3ccccc23)cc1	?	5.8µM	16µM	i	2.9µM	i
COc1cccc(-n2c(SCc3cccc(C)c3)nc3c([nH]c4ccccc43)c2=O)c1	nt	i	nt	nt	i	i
Cc1ccc(C)c(NC(=O)CCC(=O)N/N=C/c2cc([N+](=O)[O-])ccc2O)c1	?	?	?	i	?	i
COc1ccc(-c2sc3ccccc3c2C#Cc2cncn2C)cc1	i	i	?	i	?	i
COc1ccccc1S(=O)(=O)Cc1ccc(C(=O)NC2CCCCC2)o1	i	15µM	i	i	i	i
O=C(NCCC1=CCCCC1)c1ccc2c(c1)N(Cc1ccccc1)C(=O)c1ccccc1S2(=O)=O	nt	nt	nt	nt	nt	i
O=C(CSc1nc(=O)n(Cc2ccccn2)c2c1CCC2)Nc1cccc(Cl)c1	nt	i	nt	nt	i	i
COc1ccc(/C=N\NC(=O)c2ccccc2F)cc1COc1ccc(F)cc1F	11.6µM	?	?	i	5.17µM	i
CC(=O)C1=C(C)NC(SCC(=O)c2ccc(F)cc2)=C(C#N)C1CC(C)C (centres undefined)	?	?	18.4µM	i	i	i
CCC(C)Sc1cccc(-c2nc3ccc(C)cn3c2NCc2ccccc2)c1 (centres undefined)	?	18.4µM!	11.6µM	i	?	?
CCOC(=O)N1CCN(c2ncnc3c2[nH]c2ccc(OC)cc23)CC1	i	14.6µM	i	i	i	i
Cc1ccc(CSc2ccc3nnc(-c4ccccn4)n3n2)cc1	i	?	i	i	i	i
CC(=O)C1=C(C)NC(SCC(=O)c2ccc(Cl)cc2)=C(C#N)C1CC(C)C (centres undefined)	i	20.6µM	?	i	i	i
SMILES	SW480 rerep	KB-V1 MDR tox	MCF10A rerep	PTAP TSG101 blk	KB-3-1 tox	PINK1 modulator
O=C(Nc1cccc2ncccc12)c1ccc(OCc2ccccc2)cc1	i	?	1.5µM	i	i	i
Cc1csc2nc(O)c(C(=O)NC3CCCCC3)c(=O)n12	i	21µM	i	i	i	i
CCOc1ccccc1NC(=O)c1c(NCc2cccs2)sc2c1CCCCC2	nt	i	nt	nt	i	?
Cn1c(SCC(=O)NC(C)(C)C)nnc1-c1ccc(C(C)(C)C)cc1	i	20.6µM	i	i	i	i
CC(CCc1ccc(O)cc1)NC(c1ccccc1)c1ccc(Cl)cc1 (centres undefined)	?	i	16µM	i	i	i
CCc1nnc(NC(=O)CCS(=O)(=O)c2ccccc2)s1	18µM	i	15µM	i	i	i
CCCn1nc(C(=O)NC2CC2)c2ccccc2c1=O	i	i	i	i	i	i
Cc1nc(C)c(-c2csc(Nc3cccc(O)c3)n2)s1	i	?	i	i	i	i
CCOc1ccc(C(=O)NCC(c2ccco2)S(=O)(=O)c2ccc(C)cc2)cc1 (centres undefined)	nt	i	nt	nt	i	i
O=C1NC(=S)S/C1=C\c1ccc(SCc2ccccc2)o1	?	?	3.66µM	i	?	?
CCCS(=O)(=O)Nc1cc(-c2cn3cccc(C)c3n2)ccc1C	nt	i	nt	nt	i	i
Cc1ccc(/C=N/NC(=O)c2ccncc2)s1	i	i	i	i	i	i
Cc1ccc(-c2csc3nc(-c4ccncc4)[nH]c(=O)c23)cc1	5.17µM	i	18.4µM	?	?	?
Cc1ccccc1CS(=O)(=O)c1snnc1C	i	i	i	i	i	i
CCOC(=O)C1C(=O)NC(SCC(N)=O)=C(C#N)C1c1ccccc1OCC (centres undefined)	i	i	i	i	i	i
CCOC(=O)c1cc(-c2ccccc2)nc2nc(N(CC)CC)sc12	?	i	5.2µM	i	i	i
COc1ccc(C2=Nn3c(nnc3-c3cccnc3)SC2)cc1OC	i	?	i	i	i	?
COc1ccc(-c2cc(C(F)(F)F)n3nc(C(=O)Nc4cc(C(F)(F)F)ccc4Cl)cc3n2)cc1OC	nt	i	nt	nt	i	i
O=C(Nc1ccc2oc(=O)ccc2c1)c1ccccc1[N+](=O)[O-]	i[1.84 µM]	i	i	i	i	i
Cc1cccc(C2=NN(c3ccccc3)[C@@H](C(=O)N3CCOC3=O)[C@@H]2c2ccc(Cl)cc2)c1	25.9µM	i	2.31µM	i	i	i
COc1ccc(C)cc1-n1c(=O)c2ccccc2c2ccccc2c1=O	i	i	i	i	i	i
